Measured values published in PubChem BioAssay AID493026 (Johns Hopkins Ion Channel Center, 2011).
Among all 1,000 compounds or so, about 150 (15%) were called active.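 Rule for the calls: active = activity change at least 3 SD of negative controls below their mean in both duplicate wells; inactive = the rest.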 This excerpt belongs to a sample that is enriched for actives.

molecular target: Potassium voltage-gated channel subfamily KQT member 1 (Homo sapiens) (UniProt P51787); assay: human KCNQ1 channel inhibition, counter-screen for KCNQ2 inhibitor project, cell-based, FluxOR thallium flux (AID 493026); conditions: KCNQ1-expressing cells, FluxOR thallium flux fluorescence, at 10 µM; hits give low values;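 note: CHO cells stably transfected with KCNQ1 and depolarized by potassium stimulus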;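 for activity change, negative = inhibition: peak minus minimum fluorescence over baseline after thallium addition; 0% = vehicle negative control and -100% = blank without thallium stimulus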
Sequence (P51787 whole entry, looked up): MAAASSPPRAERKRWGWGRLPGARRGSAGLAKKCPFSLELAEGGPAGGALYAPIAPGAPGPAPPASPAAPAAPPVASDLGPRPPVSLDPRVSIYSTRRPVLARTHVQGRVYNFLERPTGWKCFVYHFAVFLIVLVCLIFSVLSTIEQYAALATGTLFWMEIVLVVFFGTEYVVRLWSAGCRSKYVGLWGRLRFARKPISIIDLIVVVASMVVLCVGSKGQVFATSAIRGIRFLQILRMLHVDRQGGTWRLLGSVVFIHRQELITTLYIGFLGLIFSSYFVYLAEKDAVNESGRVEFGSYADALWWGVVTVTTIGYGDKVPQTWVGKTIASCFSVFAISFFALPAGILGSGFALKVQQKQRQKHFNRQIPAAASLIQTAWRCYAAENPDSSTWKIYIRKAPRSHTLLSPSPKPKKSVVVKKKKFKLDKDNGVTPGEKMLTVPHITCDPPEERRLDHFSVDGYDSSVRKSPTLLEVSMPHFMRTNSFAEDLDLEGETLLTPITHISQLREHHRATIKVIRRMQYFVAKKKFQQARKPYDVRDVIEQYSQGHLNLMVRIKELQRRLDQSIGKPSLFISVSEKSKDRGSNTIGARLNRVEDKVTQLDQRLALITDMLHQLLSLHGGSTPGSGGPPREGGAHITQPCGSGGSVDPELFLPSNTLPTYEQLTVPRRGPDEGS

Row | SMILES | activity change, negative = inhibition
1 | O=C(NC(c1ccc(Cl)cc1)P(=O)(Oc1ccccc1)Oc1ccccc1)OCc1ccccc1 (configuration not stated) | inactive
2 | CN(C)CC1Oc2ccccc2OC1(O)c1ccccc1 (configuration not stated) | -30.5% (active)
